Measured values: PubChem BioAssay (NCATS)
The source made the active and inactive calls. No rule for the calls is given here.

These compounds were tested on HIV-1 nucleocapsid protein NCp7 (binding to TG oligonucleotide) (assay: HIV Nucleocapsid (AID 346;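 also: potency is for inhibitors that block NC binding and lower polarization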)). Details: HIV-1 NC / fluorescein-TGTGTGTG probe, fluorescence polarization.
In short: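 NCp7 100 nM + fluorescein TG4xF 10 nM; Hepes pH 7.5/250mM NaCl/1uM ZnCl2/0.004% PEG 20000; 1 hr RT; FP, 45 s exposure; oligo-only wells as negative control.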
Potency is read from the fitted curve at half-maximal effect.

Row | SMILES | Potency
1 | CN(C)c1ncnc2ccc(-c3ccccc3C#N)cc12 | > 20 µM (inactive)
2 | COc1ncc2nc(C)c(=O)n(C3CC3)c2n1 | > 20 µM (inactive)
3 | O=C(c1cc(C(F)(F)F)cc(C(F)(F)F)c1)N1CCC2(CC1)CN(c1ncccn1)C2 | > 20 µM (inactive)
4 | COc1ccc(Oc2ncc3nc(CCc4ccccc4)c(=O)n(C4CC4)c3n2)cc1 | > 20 µM (inactive)
5 | COc1ccc2[nH]cc(CCNc3ncncc3-c3ccccc3C)c2c1 | > 20 µM (inactive)
6 | FC(F)(F)c1ccccc1-c1nccc(NCc2ccccc2)n1 | > 20 µM (inactive)
7 | COc1ncc2ncc(=O)n(Cc3cccs3)c2n1 | > 20 µM (inactive)
8 | CCNc1ncc2nc(-c3cc(F)cc(F)c3)c(=O)n(CCOC)c2n1 | > 20 µM (inactive)
9 | COCCn1c(=O)cnc2cnc(Oc3ccccc3)nc21 | > 20 µM (inactive)
10 | COc1ccccc1CN1CCCC2(CCN(C(=O)c3csnn3)CC2)C1 | > 20 µM (inactive)
11 | Cc1cnc(CNc2ncncc2-c2ccccc2C)cn1 | > 20 µM (inactive)
12 | CC(=O)NCCNc1nc(-c2c(C)noc2C)nc2ccccc12 | > 20 µM (inactive)
13 | COc1ccc(-c2nc3cnc(Nc4cccc(OC)c4)nc3n(CCC#N)c2=O)cc1 | > 20 µM (inactive)
14 | COCC(=O)N1CCC[C@@]2(CCN(c3ccccn3)C2)C1 | > 20 µM (inactive)
15 | CS(=O)(=O)N1CCC2(CCN(c3ccccn3)CC2)CC1 | > 20 µM (inactive)
16 | c1ccc(CNc2ncnc3ccc(-c4ccc5c(c4)OCO5)cc23)cc1 | > 20 µM (inactive)
17 | Clc1ccccc1-c1cc(NCCN2CCOCC2)ncn1 | > 20 µM (inactive)
18 | O=c1c(-c2cc(F)cc(F)c2)nc2cncnc2n1Cc1ccccc1 | > 20 µM (inactive)
19 | COc1ccc(CNc2ccnc(-c3cccc(C#N)c3)n2)c(OC)c1 | > 20 µM (inactive)
20 | COc1ccc(-c2nc3cnc(Nc4ccccc4)nc3n(CCC#N)c2=O)cc1 | 2.04 µM (active)
21 | COc1ncc2nc(-c3cc(F)cc(F)c3)c(=O)n(-c3ccccc3)c2n1 | > 20 µM (inactive)
22 | O=C(Nc1cccc(F)c1)N1CCC2(CC1)CCN(C(=O)c1cccc(F)c1)CC2 | > 20 µM (inactive)
23 | O=c1c(-c2ccccc2)nc2cncnc2n1Cc1ccccc1Cl | > 20 µM (inactive)
24 | COc1ccccc1CN1CC2(CCN(C(=O)c3ccncc3)CC2)C1 | > 20 µM (inactive)
